# Test results taken from PubChem BioAssay (NCATS).
# Inconclusive results are not listed. The source made the active and inactive calls. The call rests on the fitted dose curve; in most records, active means well fitted cell-killing curve with a large enough effect; inconclusive means small, poorly fitted or top-dose-only effect, or effect the other way; inactive means no such curve, though single readings can be large or run the other way.
# Test: Quantitative High-Throughput drug screen in 47 multiple myeloma cell lines against the NCATS MIPE library collection: KMS26_JCRB cell viability assay (AID 1918975); further: nearly all actives have a fitted effect of over 45% in size
# Conditions: KMS26 myeloma cells viability, CellTiter-Glo ATP, 48 h; series mostly up to 45.8 µM
# Description: PI: Beverly A. Mock Ph.D.
# Laboratory of Cancer Biology and Genetics,
# Center for Cancer Research, National Cancer Institute,
# National Institute of Health, Bethesda, Maryland
# Drug resistance and disease progression are common in multiple myeloma (MM) patients, underscoring the need for new therapeutic combinations. […] We hypothesized that effective combinations would reduce MYC expression and enhance p16 activity. […] These preclinical data identify potentially useful drug combinations for evaluation in drug-resistant MM and reveal potential mechanisms of combined drug sensitivity.
# Described herein is the primary MIPE qHTS used to cherrypick compounds. Validated compounds were then further tested for potential synergistic activiy.
# [1] Peat TJ, Gaikwad SM, Dubois W, Gyabaah-Kessie N, Zhang S, Gorjifard S, Phyo Z, Andres M, Hughitt VK, Simpson RM, Miller MA, Girvin AT, Taylor A, Williams D, D'Antonio N, Zhang Y, Rajagopalan A, Flietner E, Wilson K, Zhang X, Shinn P, Klumpp-Thomas C, McKnight C, Itkin Z, Chen L, Kazandijian D, Zhang J, Michalowski AM, Simmons JK, Keats J, Thomas CJ, Mock BA. Drug combinations identified by high-throughput screening promote cell cycle transition and upregulate Smad pathways in myeloma. Cancer Lett. 2023 Aug 1;568:216284. doi: 10.1016/j.canlet.2023.216284. Epub 2023 Jun 24. PMID: 37356470; PMCID: PMC10408729.
# SEQUENCE No. (e.g., 1, 2, 3, etc.); […] (e.g., Cells, Incubation, Reagent, etc.); VALUE and DESCRIPTION.
# 1; Cells; 5 uL; white, solid bottom 1536-well Greiner assay plate.
# 2; Compounds; 23 nL; Kalypsis pin tool (Wako USA) equipped with a 1536-well pin head to transfer to the assay plates.
# 3; Incubation; 48 hours; 37C incubation.
# 4; Reagent;5uL; CellTiter Glo (Promega).
# 5; Detector; 425V; Luminescence; Viewlux PerkinElmer.
# NOTES (numbers refer to Sequence numbers above)
# 1. The cell-based screening methods employed in this study were like those previously published. Briefly, the corresponding myeloma cell lines were screened in 1,536-well plates with 500 cells, 5-uL per well for inhibition of cell viability (assessed by measuring ATP levels with CellTiterGlo).
# 2. NCATS MIPE 4.0 library of approved and investigational drugs were added using the Kalypsis pin tool. Wells treated with DMSO only for 100% viability and media only wells for 0% viability were used as controls.
# 3. The assay plates were covered and incubated for 48 hours in a 37C, 5% CO2 incubator with controlled humidity.
# 4. After 48 hours, CellTilter-GloTM luminescent substrate mix (Promega) reagent was added to the assay plate and plates we incubated for 5 min at room temperature.
# 5. Signal was measured as median relative luminescence units on a ViewLux (PerkinElmer) multiplate reader.
# [1] Heske CM, Davis MI, Baumgart JT, Wilson K, Gormally MV, Chen L, Zhang X, Ceribelli M, Duveau DY, Guha R, Ferrer M, Arnaldez FI, Ji J, Tran HL, Zhang Y, Mendoza A, Helman LJ, Thomas CJ. Matrix Screen Identifies Synergistic Combination of PARP Inhibitors and Nicotinamide Phosphoribosyltransferase (NAMPT) Inhibitors in Ewing Sarcoma. Clin Cancer Res. 2017 Dec 1;23(23):7301-7311. doi: 10.1158/1078-0432.CCR-17-1121. Epub 2017 Sep 12. PMID: 28899971; PMCID: PMC6636827.
# Potency means the concentration at half of the fitted maximal effect.
row,Structure (SMILES),Potency
1,O=C(C=Cc1ccc(O)cc1)c1ccc(O)cc1O,23.5 µM (active)
2,Cc1nn(Cc2ccccc2Cl)c(C)c1CN(C)CC(O)COc1ccc(Cl)cc1 (stereo not given),20.9 µM (active)
3,C[C@@H]1C[C@H]2[C@@H]3CCC4=CC(=O)C=C[C@]4(C)[C@@]3(F)[C@@H](O)C[C@]2(C)[C@@]1(O)C(=O)CO,inactive
4,O=S(=O)(NCCNCC=Cc1ccc(Br)cc1)c1cccc2cnccc12,13.2 µM (active)
5,Oc1cc(O)cc(C=Cc2ccc(O)c(O)c2)c1,23.5 µM (active)
6,CC(C)c1c(C(=O)Nc2ccccc2)c(-c2ccccc2)c(-c2ccc(F)cc2)n1CC[C@H](O)C[C@@H](O)CC(=O)O,inactive
7,COc1ccc(-c2oc3c(CC=C(C)C)c(O)cc(O)c3c(=O)c2O)cc1,16.6 µM (active)
8,O=C(NCCCCN1CCOCC1)c1cc2ccccc2o1,inactive
9,CC(C)(OCc1nn(Cc2ccccc2)c2ccccc12)C(=O)O,6.62 µM (active)
10,CC1(C)C(N(O)C(=O)Nc2ccc(Cl)cc2)N(c2ccc(Cl)cc2)C(=O)N1CC(=O)NN=CC=Cc1ccc([N+](=O)[O-])o1 (stereo not given),8.33 µM (active)
11,CC1C(=O)OC2C(O)C34C5CC(C(C)(C)C)C36C(OC(=O)C6O)OC4(C(=O)O5)C12O (stereo not given),inactive
12,CCN(CC)CCCCNc1nc2cc(Cl)c(Cl)cc2nc1-c1ccc(-c2cccs2)s1,13.2 µM (active)
13,C[C@H](CCC(=O)O)[C@H]1CC[C@H]2[C@H]3[C@@H](CC[C@]12C)[C@@]1(C)CC[C@@H](O)C[C@H]1C[C@@H]3O,inactive
14,CN(C)c1ccc(-c2nc3ncc(Cl)c(N4CCN(CC(=O)Nc5nccs5)CC4)c3[nH]2)cc1,5.9 µM (active)
15,CN(C)CCN(C)C(=O)c1ccc(NC(=O)Nc2ccc(-c3nc(N4CCOCC4)c4ccn(CC(F)(F)F)c4n3)cc2)cc1,0.0526 µM (active)
16,CCCCCCCCCCCCCCCC(=O)O[C@H]1[C@@H](O)[C@@H](O)[C@@H]([C@H](NC(=O)[C@@H]2C[C@@H](CCC)CN2C)[C@H](C)Cl)O[C@@H]1SC,inactive
17,COc1ccc2ccc(=O)oc2c1CC=C(C)C,10.5 µM (active)
18,CN(C)CC[C@H](CSc1ccccc1)Nc1ccc(S(=O)(=O)NC(=O)c2ccc(N3CCN(Cc4ccccc4-c4ccc(Cl)cc4)CC3)cc2)cc1[N+](=O)[O-],1.66 µM (active)
19,COc1cc(N2CCN(C)CC2)ccc1Nc1nc(N)c(C(=O)c2c(Cl)cccc2Cl)s1,4.18 µM (active)
20,CN1CCC[C@H]1CCO[C@](C)(c1ccccc1)c1ccc(Cl)cc1,inactive

row,Structure (SMILES),Potency
1,CN(C)c1nc(Cc2ccc(NC(=O)c3ccc(C(F)(F)F)cc3)cc2)nc(N(C)C)c1CC(=O)O,inactive
2,Cc1cnc(CNC(=O)c2c(=O)c3ccc(N4CCCN(C)CC4)nc3n3c2sc2ccccc23)cn1,12.9 µM (active)
3,COc1cc2c(cc1OC)[C@@H]1Cc3ccc(OC)c(OC)c3CN1CC2,4.69 µM (active)
4,CCC(=C(CC)c1ccc(O)cc1)c1ccc(O)cc1,13.2 µM (active)
5,C#C[C@]1(O)CC[C@H]2[C@H]3CCc4cc(OC)ccc4[C@H]3CC[C@@]21C,2.64 µM (active)
6,CCN1C[C@H](C)n2c(c(O)c3c(=O)n(Cc4ccc(F)c(Cl)c4)nc(C(=O)NC)c32)C1=O,inactive
7,Cc1ccccc1-n1c(Cn2nc(-c3cccc(O)c3)c3c(N)ncnc32)nc2cccc(C)c2c1=O,11.8 µM (active)
8,Cn1c(=O)c(Oc2ccc(F)cc2F)cc2cnc(NC3CCOCC3)nc21,inactive
9,COC1CCC(C(=O)c2ccc3nc4c(cc3c2)CCCO4)CC1 (stereo not given),23.5 µM (active)
10,CN1[C@H]2CC[C@H]1CC(OC(=O)c1c[nH]c3ccccc13)C2 (stereo not given in full),inactive
11,CN(C)S(=O)(=O)c1ccc2c(c1)C(=Cc1cc3c([nH]1)CCCC3)C(=O)N2,2.35 µM (active)
12,NC(=O)c1ncn([C@@H]2O[C@H](CO)[C@@H](O)[C@@H]2O)n1,inactive
13,COc1c(C)c2c(c(O)c1CC=C(C)CCC(=O)OCCN1CCOCC1)C(=O)OC2,inactive
14,Nc1[nH]nc2nnc(-c3c(-c4ccccc4)nn4ccccc34)cc12,inactive
15,COc1nccc(-c2c(-c3ccc(F)cc3)ncn2C2CCNCC2)n1,inactive
16,COc1c(C)cnc(Cn2cnc3c(Cl)nc(N)nc32)c1C,0.209 µM (active)
17,CC1=C(C(=O)Nc2cc3cn[nH]c3cc2F)C(c2ccc(C(F)(F)F)cc2)CC(=O)N1 (stereo not given),inactive
18,O=C(CC12CC3CC(CC(C3)C1)C2)Nc1cccc2nc(NCCNCCO)ccc12,18.7 µM (active)
19,COc1cc(F)c(C(C)C)cc1-c1ccc(C(F)(F)F)cc1CN1C(=O)O[C@H](c2cc(C(F)(F)F)cc(C(F)(F)F)c2)[C@@H]1C,inactive
20,Nc1ccc(-c2ccc3ncc4ccc(=O)n(-c5cccc(C(F)(F)F)c5)c4c3c2)cn1,0.0296 µM (active)
